Experimental findings from ChEMBL document CHEMBL3988442, “University of Dundee, Small-Polar-MMV Screening Library” (2021) are described below.

The campaign covered roughly 48,000 compounds. About 13,000 (27%) showed an effect of 50% or more. The list shows a part of the results.

This assay has as its system Wolbachia pipientis. The assay can be described thus: Anti-Wolbachia Cell-Based Screen. The class given is functional. Also noted: scale not given: in the data most compounds retested in dose-response had high values. Conditions: 5 µM.
As to `O=C1C(NS(=O)(=O)c2cc(F)cc(F)c2)CCN1Cc1ccccc1` (stereo unspecified), the “Percent Effect” value turned out to be -1.299%.

Turning to `Cc1nc2sccn2c1CNC1(c2ccccc2F)CCCC1.O=C(O)CC(O)(CC(=O)O)C(=O)O`, the “Percent Effect” value came to 86.58%.

For `CS(=O)(=O)c1cccc(S(=O)(=O)NC(=O)CC2CCCCC2)c1`, the “Percent Effect” value is reported as -9.509%.

With `Cc1cc(-c2nccs2)nc(C2CCN(Cc3ccncc3)CC2)n1.Cl`, the “Percent Effect” value was 130.1%.

`CN(C)C(=O)c1ccccc1NC(=O)N[C@@H]1c2ccccc2C[C@@H]1O`: the “Percent Effect” value is -11.76%.

As for `CSCC(=O)N1CCOC(c2nc(C)n[nH]2)C1` (stereo unspecified), the “Percent Effect” value is recorded as 81.74%.

Take `Cc1cc(C)c(OCC(=O)NS(=O)(=O)c2c(C)noc2C)c(C)c1`: the “Percent Effect” value came out at 0.8796%.

Turning to `CCCNC(=O)C(C)NC(=O)Nc1ccccc1SC(F)F` (stereo unspecified), the “Percent Effect” value is reported as -20.86%.

On to `CCN(Cc1nccn1C)C(=O)c1ccc(NCCc2c[nH]cn2)nc1`, for which the “Percent Effect” value was -4.233%.

Take `COc1ccc(Oc2ncccc2NC(=O)N2CCOCC2C)cc1` (stereo unspecified): the “Percent Effect” value worked out at -2.613%.

As for `O=S(=O)(c1ccccc1)N1CCN(CCn2ccnc2)CC1`, the “Percent Effect” value is on record as -17.14%.

Take `Cc1cc(N2CCC(c3nccn3Cc3cscn3)CC2)ccn1`: the “Percent Effect” value is -23.28%.

In the case of `CN(Cc1cccnc1)C[C@@H]1OC[C@H]2CN(Cc3ccoc3)CC[C@H]21.O=C(O)C(F)(F)F.O=C(O)C(F)(F)F.O=C(O)C(F)(F)F`, the “Percent Effect” value came to 6.292%.

In the case of `CN(Cc1cncnc1)[C@@H]1CN(C(=O)c2ccco2)[C@@H]2CCCO[C@H]12.O=C(O)C(F)(F)F`, the “Percent Effect” value is 99.89%.

For `CN1CCCN(Cc2nc(Cc3ccccc3)n[nH]2)CC1`, the “Percent Effect” value was 19.97%.

For `CC(C)c1csc(C2CCCN(C(=O)c3ccc(=O)n(C)n3)C2)n1` (stereo unspecified), the “Percent Effect” value was -15.66%.

Consider `COc1ccc(NC(=O)N2CCC3(CC2)NC(=O)CC3C(=O)O)cc1Cl` (stereo unspecified), for which the “Percent Effect” value is given as -5.291%.

On to `CN(C)C1COC2(CCN(C(=O)c3cccc(Cl)c3)CC2)C1.O=C(O)C(F)(F)F` (stereo unspecified), for which the “Percent Effect” value is -2.157%.

As to `CS(=O)(=O)N1CCC(N2CCCC2c2ccccn2)CC1` (stereo unspecified), the “Percent Effect” value was -15.97%.

In the case of `COCC(=O)N1CCCCC1c1nc(CN(C)C(C)=O)cc(N(C)C)n1` (stereo unspecified), the “Percent Effect” value worked out at 103.1%.

`CC(C)N(CC1CCCN(CC(N)=O)C1)C(=O)OC(C)(C)C` (stereo unspecified): the “Percent Effect” value is given as 12.71%.

For the molecule `Cc1cccc(CC(=O)NCCCOC(C)C)c1`, the “Percent Effect” value turned out to be 4.055%.

Consider `CC(C)CNc1nc(C(=O)/N=c2\[nH]nc(C(C)(C)C)s2)cs1`, for which the “Percent Effect” value was 9.925%.

Regarding `CCc1nc(NC(=O)NCCc2cccc(C)n2)nn1C`, the “Percent Effect” value was -4.482%.

Regarding `CCC(Oc1ccc(N(C)S(C)(=O)=O)cc1)C(=O)NC` (stereo unspecified), the “Percent Effect” value is on record as 9.37%.

`CC(C)(C)c1noc(CCC(=O)N2CCNC(=O)C2)n1`: the “Percent Effect” value is on record as -18.81%.

Turning to `Cc1nccn1CCN(C)c1nc(-c2cccnc2)nc2c1CCNC2`, the “Percent Effect” value was 2.372%.

Take `CC(OCC1CC1)C(=O)N1CCCN(c2ncccc2C#N)CC1` (stereo unspecified): the “Percent Effect” value is 0.6677%.

Turning to `CC(C)c1n[nH]c(C2CN(C(=O)Cn3ccccc3=O)CCO2)n1` (stereo unspecified), the “Percent Effect” value is 111.9%.

Turning to `O=c1c(C(F)(F)F)cccn1Cc1nnc(-c2cccnc2)o1`, the “Percent Effect” value is reported as -24.3%.

With `CCOc1ncccc1NC(=O)N1CCCC1c1cc(C)no1` (stereo unspecified), the “Percent Effect” value is on record as 4.545%.

Take `CCCc1nccn1-c1ccc(C(O)CN2CCOCC2)cc1` (stereo unspecified): the “Percent Effect” value is reported as -2.856%.

Turning to `CN(CCC(F)(F)F)C(=O)[C@H]1CSCN1C(=O)OC(C)(C)C`, the “Percent Effect” value is listed as -7.919%.

Consider `COCCn1cc(C(=O)N2CCCC2c2noc(C)n2)ccc1=O` (stereo unspecified), for which the “Percent Effect” value is 10.03%.

For `CN1CCOC(CNCc2cccc(OCc3ccccn3)c2)C1` (stereo unspecified), the “Percent Effect” value stood at -19.83%.

For `CCC(CNS(C)(=O)=O)Oc1ccccc1F` (stereo unspecified), the “Percent Effect” value is -7.569%.

For the molecule `CCN(Cc1noc(C2CCC2)n1)C(=O)c1cnc2ccccc2c1`, the “Percent Effect” value is 94.43%.

As for `N#CCCN1CCC(=Cc2ccccc2)CC1`, the “Percent Effect” value is given as 4.186%.

With `CCOCC1CC2(CCN(C(=O)C3CCSCC3)CC2)CO1` (stereo unspecified), the “Percent Effect” value was -12.12%.

On to `CCCC(=O)N(CCCN1CCOCC1)c1nc2c(Cl)cccc2s1.Cl`, for which the “Percent Effect” value came to 31%.

Consider `COc1ccccc1C(O)CNC(=O)Nc1ncccc1C` (stereo unspecified), for which the “Percent Effect” value is 0.5949%.

Turning to `O=C(NCCCOCC1CC1)Nc1cccnc1N1CCOCC1`, the “Percent Effect” value is -4.484%.

Take `O=C(CCc1cccnc1)N(Cc1ccsc1)CC1CCCO1` (stereo unspecified): the “Percent Effect” value is on record as -15.29%.

On to `CC(C)CC(=O)N1CCCC1c1nccnc1Nc1ncccn1` (stereo unspecified), for which the “Percent Effect” value was found to be 105.7%.

As for `Cc1c(CNC(=O)c2cn(CCC3CCCCN3)nn2)cnn1C` (stereo unspecified), the “Percent Effect” value is 10.08%.

With `COc1cccc2c1OCC(CNC(=O)CSc1ccccn1)C2` (stereo unspecified), the “Percent Effect” value is -6.827%.

Turning to `CS(=O)(=O)N1CCCC(Cc2cncc(-c3ccccc3C(=O)O)n2)C1` (stereo unspecified), the “Percent Effect” value is on record as 106.5%.

`CN(Cc1ccc(F)cc1)C(=O)NCC1(N2CCOCC2)CCSC1` (stereo unspecified): the “Percent Effect” value came to -20.26%.

Regarding `O[C@@H]1CN(c2cnc3ccccc3n2)CC[C@H]1c1ccc2c(c1)OCO2`, the “Percent Effect” value worked out at 98.83%.

For `CC(C)(C)n1ccc(C(=O)N2CCCC(c3ncc[nH]3)C2)c1` (stereo unspecified), the “Percent Effect” value amounted to -9.494%.

On to `CN(C)C(=O)c1cn[nH]c1C1CCCN1Cc1c[nH]cn1` (stereo unspecified), for which the “Percent Effect” value is given as 119.4%.

As for `COC(=O)c1cccc(C(=O)N2CCCC(n3cncn3)C2)c1` (stereo unspecified), the “Percent Effect” value was found to be 108.5%.

As to `COc1ccc(CN(Cc2cncn2C)CC2CCCO2)cc1.O=C(O)CC(O)(CC(=O)O)C(=O)O` (stereo unspecified), the “Percent Effect” value is recorded as 108.8%.

On to `CN1CCOC(CN(C(=O)CC2CCCC2)c2nccs2)C1` (stereo unspecified), for which the “Percent Effect” value is given as -0.02384%.

Consider `CC(=O)N1CCC2(CC1)CN(C(=O)c1cccnc1)c1ccc(F)cc12.O=C(O)C(F)(F)F`, for which the “Percent Effect” value turned out to be 91.49%.

With `Cc1nn(C)c(C)c1-c1ccnc(N2CCCN(CC(C)C)CC2)n1`, the “Percent Effect” value stood at 93.07%.

On to `CCc1ccc2nc(C)cc(C(=O)N3C[C@H]4CCC[C@@]4(CO)C3)c2c1`, for which the “Percent Effect” value is on record as -46.54%.

`Nc1nc2c(c(NCc3ccc(C(=O)N4CCCC4)cc3)n1)CCCC2`: the “Percent Effect” value is -8.867%.

On to `Cl.O=C(Nc1cccc(C(=O)OCC2CCCN2)c1)c1ccoc1` (stereo unspecified), for which the “Percent Effect” value amounted to -16.18%.

In the case of `CC(=O)N1CCCCCC1C1CCN(Cc2nc(C(C)C)no2)CC1.Cl` (stereo unspecified), the “Percent Effect” value is given as 9.412%.

For `CN(C)C(=O)CCCS(=O)(=O)Cc1cc(Cl)c2c(c1)OCO2`, the “Percent Effect” value stood at 133.3%.

On to `Cl.Cl.OC(CN1CCN(Cc2cc(F)ccc2F)CC1)C1CC1` (stereo unspecified), for which the “Percent Effect” value was -0.1352%.

Consider `CCOCC1CN(c2ncc(F)cn2)Cc2cn(CC)nc21` (stereo unspecified), for which the “Percent Effect” value is reported as -1.494%.

With `O=C(c1cnc(Cc2c(Cl)cccc2Cl)nc1O)N1CCNCC1`, the “Percent Effect” value is recorded as 20.47%.

For `O=C1CCNc2cc3c(cc2CN1Cc1ccco1)OCO3`, the “Percent Effect” value came out at 103.2%.

For the molecule `Cc1nn2c(nc1=O)-c1ccccc1NC2C(=O)O` (stereo unspecified), the “Percent Effect” value is -8.075%.
